# In PubChem BioAssay AID588742 (Southern Research Specialized Biocontainment Screening …, 2011):
# Hit rate of the full screen: of about 1,800 compounds, about 410 (23%) were called active. How the calls were made is not given here. The list is a sample of the results. Results with a measured potency or affinity are listed apart.
# Assay: viability of Vero cells under compound – cytotoxicity control for flavivirus capping enzyme inhibitors (AID 588742)
# Conditions: cytotoxicity counter-screen; series mostly up to 40 µM
row,SMILES,outcome
1,CCOc1cc(/C=C2\C(=O)ON=C2c2ccccc2)ccc1OC,inactive
2,O=C1C(Cl)=C(N2CCOCC2)C(=O)N1c1ccccc1,inactive
3,Cc1cc(NS(=O)(=O)c2ccc(Nc3nc(-c4sc(N)nc4C)cs3)cc2)no1,inactive
4,CCc1sc(C(C2C(=O)CC(C)(C)CC2=O)C2C(=O)CC(C)(C)CC2=O)cc1[N+](=O)[O-],inactive
5,Cc1ccc(CNC(=O)CSc2n[nH]c(N)n2)cc1,inactive
6,CCCCC(NC(=O)Cc1c(C)c2cc3c(-c4ccccc4)coc3c(C)c2oc1=O)C(=O)O (stereo unspecified),inactive
7,Oc1ccc(N=Nc2ccccc2-c2nn[nH]n2)c(O)c1,inactive
8,CC(C)OP(=O)(OC(C)C)C1(NS(=O)(=O)c2ccc(Cl)cc2)C=C(Cl)C(=O)C(Cl)=C1,inactive
9,CC1=NN(c2ccc(Br)cc2)C(=O)/C1=C/c1ccc(-c2ccccc2C(=O)O)o1,inactive
10,Cc1ccccc1-c1ncc(CN2CCN(C3CCCCC3)C(CCO)C2)cn1 (stereo unspecified),inactive
11,CC1(C)Cc2c(C#N)c(N)sc(=S)c2CS1,inactive
12,COc1ccc(N2C(=O)C3CCCN3C2c2cccc(Br)c2)cc1 (stereo unspecified),inactive
13,O=[N+]([O-])c1ccc(N/N=C/c2ccc(O)c(O)c2O)c(S(=O)(=O)N2CCOCC2)c1,inactive
14,O=C(CCc1ccc(S(=O)(=O)N2CCOCC2)cc1)N/N=C/c1ccc(O)c(O)c1O,inactive
15,Oc1ccc2ccccc2c1C=NC12CN3CCN(CN(C3)C1)C2,inactive
16,O=C(O)c1ccc(N(c2ccccc2)c2ccccc2)cc1,inactive
17,CCN(CC)c1ccc(SS(=O)(=O)O)cc1,inactive
18,COc1ccccc1CNC(=O)CN1C(=O)N(C)C2(CCCCC2)C1=O,inactive
19,O=c1[nH]n2c(=O)c3c([nH]c2c1N=Nc1cccc(Cl)c1)CCCC3,inactive
20,CC(C)CSC1=NSC2=NC(=O)/C(=C\c3ccccc3)C(=N)N12,inactive
21,Nc1ccc(N2CCOCC2)c2nonc12,inactive
22,CN(C)c1ccc(NC(=O)CCCc2ccccc2)cc1,inactive

row,SMILES,outcome
1,O=C(O)c1cccc(NC2=C(Cl)C(=O)c3ccccc3C2=O)c1,inactive
2,O=C(O)c1ccc(COc2ccccc2C=C2C(=O)c3ccccc3C2=O)cc1,inactive
3,Cc1ccccc1SCC(=O)OCC(=O)Nc1ccc(N(C)C)cc1,inactive
4,CC(=O)N(C(C)=O)N1C(=O)C2C3c4ccccc4C(c4ccccc43)C2C1=O (stereo unspecified),inactive
5,O=C(CN1C(=O)/C(=C2\SC(=S)N(CCS(=O)(=O)O)C2=O)c2ccccc21)Nc1cccc(Br)c1,inactive
6,O=C1/C(=C/c2cccc(F)c2)SC(=S)N1NS(=O)(=O)c1ccccc1,inactive
7,CCNc1sc(C(=O)c2cccs2)c(N)c1C#N,inactive
8,CC(C)CN1C(=O)/C(=C/c2ccco2)NC1=S,inactive
9,Cc1cccc(OC(C)C(=O)OCC(=O)Nc2sccc2C(N)=O)c1 (stereo unspecified),inactive
10,CC(=O)C1CCC2C3CCC4=CC(=O)CCC4(C)C3(Br)C(=O)CC12C (stereo unspecified),inactive
11,COC(=O)CCC(=O)OC1(C)C(=O)C2=CN(Cc3ccccc3)C(c3ccc(OC)cc3)=CC2=C(Br)C1=O (stereo unspecified),inactive
12,O=c1c([N+](=O)[O-])c(O)c2ccccc2n1Cc1ccccc1,inactive
13,Nc1nc(N=Nc2ccc(O)cc2)cc(=O)[nH]1,inactive
14,Cc1cc(C(=O)O)ccc1-c1ccc(/C=C2\NC(=O)N(Cc3ccc(F)cc3)C2=O)o1,inactive
15,CCS(=O)(=O)c1nc(S(=O)(=O)c2ccc(Cl)cc2)c(N2CCC(O)CC2)s1,inactive
16,O=C1C2C3CCCC3=C3CCCC3C2C(=O)N1c1cccc(Cl)c1 (stereo unspecified),inactive
17,O=C(O)c1cccc(Nc2nc3ccccc3nc2NS(=O)(=O)c2cccs2)c1,inactive
18,Cc1ccc(N2NC(=O)/C(=C/c3ccc(-c4ccc(Cl)c(C(=O)O)c4)o3)C2=O)cc1C,inactive
19,O=C1C(Cl)=C(Oc2ccccc2)C(=O)c2ccccc21,inactive
20,COc1cccc(/C=C2\C(=O)C(=O)c3ccccc32)c1,inactive
21,CC(=O)OCC1=C(C(=O)O)N2C(=O)C(NC(=O)c3ccc(COc4cccc(Cl)c4Cl)o3)C2SC1 (stereo unspecified),inactive
22,O=C(NCCCN1CCOCC1)c1ccc(NS(=O)(=O)c2ccccc2)cc1,inactive

row,SMILES,outcome
1,O=C(c1c(F)cccc1F)N1CCCC1,inactive
2,Oc1ccc(/C=N/Nc2ccc(Cl)nn2)c(O)c1O,inactive
3,C#CCOc1ccc(/C=C2/C(=O)N(c3ccc(S(N)(=O)=O)cc3)N=C2C)cc1OC,inactive
4,O=C(CCN1C(=O)/C(=C\c2ccccc2F)SC1=S)Nc1ccc(C(=O)O)c(O)c1,inactive
5,COC(=O)c1sc(N2C(=O)C(O)=C(C(=O)c3ccc(C)o3)C2c2ccc([N+](=O)[O-])cc2)nc1C (stereo unspecified),inactive
6,CC[n+]1c(/C=C2\C=C(C)CC(C)(C)C2)sc2ccccc21,inactive
7,O=C(O)c1cccc(N2C(=O)c3cc([N+](=O)[O-])cc4cc([N+](=O)[O-])cc(c34)C2=O)c1,inactive
8,CC1=NN(c2ccccc2)C(=O)/C1=C\c1ccc(Oc2ccc([N+](=O)[O-])cc2[N+](=O)[O-])cc1,inactive
9,O=C(c1cccc(S(=O)(=O)N2CCOCC2)c1)N(Cc1ccc(F)cc1)Cc1ccco1,inactive
10,Cc1ccc(C2/C(=C(/O)c3ccc(Br)cc3)C(=O)C(=O)N2Cc2ccco2)o1 (stereo unspecified),inactive
11,CCc1ccc([C@@H]2CC=C(C(=O)O)[C@H](c3ccc(C)cc3)N2S(=O)(=O)c2ccc(C)cc2)cc1,inactive
12,O=C(O)/C=C/C(=O)c1c(-c2ccccc2)[nH]c2ccccc12,inactive
13,CCc1ccc(NC(=O)C2=CC=CN3CCS(=O)(=O)N=C23)cc1,inactive
14,Cc1noc(NS(=O)(=O)c2ccc(NC(=O)c3ccccc3NS(=O)(=O)c3ccc(F)c(F)c3)cc2)c1C,inactive
15,O=C1C(Cl)=C(N2CCOCC2)C(=O)N1c1ccc(Br)cc1,inactive
16,Cc1ccc(C)c(OCC(=O)NCC2COc3ccccc3O2)c1 (stereo unspecified),inactive
17,COc1nc(OC)nc(N2CCC(C(=O)NC3CC3)CC2)n1,inactive
18,O=C(O)CN1C(=O)/C(=C\c2cc(Br)ccc2OCc2ccc(Cl)cc2)SC1=S,inactive
19,O=C(O)CCN1C(=O)/C(=C\c2cccc(Oc3ccccc3)c2)SC1=S,inactive
20,COc1cc(/C=C2/S/C(=N/S(=O)(=O)c3ccccc3)NC2=O)c([N+](=O)[O-])cc1OC,inactive
21,O=C1OC(c2ccccc2)(c2cc(Br)c(O)c(Br)c2)c2ccccc21 (stereo unspecified),inactive
22,O=C(O)C(Cc1ccccc1)N1C(=O)c2c(Cl)c(Cl)c(Cl)c(Cl)c2C1=O (stereo unspecified),inactive
